# HT1080NT lethal: qHTS for induction of synthetic lethality in tumor cells producing 2HG: qHTS for the HT-1080-NT fibrosarcoma cell line; AID 686970, 2013; 360,000 tested, 1.6% active; HT-1080-NT fibrosarcoma viability, CellTiter-Glo ATP luminescence, 48 h; Potency, µM (highest dose often 46.1 µM), without a hit: top-dose activity, negative = less viability, most hits filed as cytotoxic;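 further: NT is the 2HG producing partner of a matched IDH1 knockdown line; potency means the concentration at half of the fitted maximal effect; 0% = DMSO-treated cells and -100% = media-only wells without cells; nearly all actives have a fitted effect of over 55% in size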
#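 Compounds were tested in concentration-response format on HT-1080-NT cells for 48 hours at 37 degrees C. Cell viability came from CellTiter-Glo luminescence; curves were classified by r2, response magnitude and activity.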
# TDP1 cell CPT: qHTS for Inhibitors of human tyrosyl-DNA phosphodiesterase 1 (TDP1): qHTS in cells in presence of CPT. chicken DT40 Tdp1-/-;hTDP1 cells + 20 nM CPT, ATP luminescence, 48 h. Potency, µM (highest dose often 46.2 µM), without a hit: at the highest dose activity change, negative = growth inhibition, actives largely listed as inhibitors. 420,000 tested, 12% active; further: potency means the concentration at half of the fitted maximal effect; nearly all actives have a fitted effect of over 55% in size
#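 Cell growth measured by CellTiter-Glo luminescence after a minimum 48 h, 37 C compound exposure with 20 nM CPT in Tdp1-knockout DT40 cells stably expressing hTDP1, seeded 400/well; qHTS titration format.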
# IL-1B inflam inh: qHTS for Inhibitors of Inflammasome Signaling: IL-1-beta AlphaLISA Primary Screen. AID 743279, 2014. activity change, % at 57.5 µM. THP-1 LPS/ATP IL-1B secretion, AlphaLISA, 16 h; active compounds read low. 360,000 tested, 4.7% active; in the data active means activity change below about -50%; inconclusive means mostly about -30% to -49%
#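 Secreted IL-1B measured by AlphaLISA bead assay after 16 h compound exposure of THP-1 cells; compounds (final up to 57.5 uM) added 1 h before LPS (250 ng/mL) and ATP (1.25 mM) stimulation; lower signal means less secretion.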
# 12-LOX inh: Primary qHTS assay for inhibitors of human arachidonate 12S-lipoxygenase (ALOX12): Round 2; Polyunsaturated fatty acid lipoxygenase ALOX12 (Homo sapiens), P18054; purified 12hLO, xylenol orange hydroperoxide absorbance; Potency, µM (series often up to 108 µM), for inactives: at the highest dose activity change, negative = inhibition, actives largely listed as inhibitors; 580,000 tested, 1.1% active; AID 1671190, 2021; further: potency means the concentration at half of the fitted maximal effect
# Target sequence (P18054 whole entry, looked up): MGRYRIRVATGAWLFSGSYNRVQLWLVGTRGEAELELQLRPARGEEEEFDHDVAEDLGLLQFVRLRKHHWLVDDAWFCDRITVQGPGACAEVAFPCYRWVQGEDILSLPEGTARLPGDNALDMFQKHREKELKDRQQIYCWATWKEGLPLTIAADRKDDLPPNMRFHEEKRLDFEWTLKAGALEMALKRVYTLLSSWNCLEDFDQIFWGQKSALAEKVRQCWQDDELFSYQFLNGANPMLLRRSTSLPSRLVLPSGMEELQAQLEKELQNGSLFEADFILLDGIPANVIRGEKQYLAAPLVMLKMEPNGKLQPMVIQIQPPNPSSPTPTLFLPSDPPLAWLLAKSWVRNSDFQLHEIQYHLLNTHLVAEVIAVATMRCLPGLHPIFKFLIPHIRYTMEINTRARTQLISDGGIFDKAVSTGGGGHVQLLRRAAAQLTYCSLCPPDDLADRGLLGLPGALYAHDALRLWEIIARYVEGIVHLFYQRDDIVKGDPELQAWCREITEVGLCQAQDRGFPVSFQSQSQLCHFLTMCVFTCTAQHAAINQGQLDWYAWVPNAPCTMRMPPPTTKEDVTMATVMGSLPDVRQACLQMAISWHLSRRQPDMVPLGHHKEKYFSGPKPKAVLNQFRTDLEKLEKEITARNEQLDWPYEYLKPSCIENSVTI
#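 Purified human 12hLO at 150 nM in 25 mM Hepes, 0.01% Triton X-100, pH 7.0, preincubated 15 min at room temperature with compound. Reaction started with 40 uM arachidonic acid, 30 min at room temperature. Hydroperoxide measured by Fe-xylenol orange, 573/405 nm absorbance ratio.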
# HT1080 IDH1KD tx: qHTS for induction of synthetic lethality in tumor cells producing 2HG: qHTS for the HT-1080-IDH1KD cell line; HT-1080 IDH1 knockdown viability, ATP luminescence, 48 h; Potency, µM (doses to about 46.1 µM), for inactives: top-dose activity, negative = toxicity, usual class: cytotoxic; 360,000 tested, 2% active;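 further: potency means the concentration at half of the fitted maximal effect; 0% = DMSO wells and -100% = cell-free medium wells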
#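 Using the IDH1-knockdown HT-1080 line run in the same batch and compound series as the NT line, viability after 48 h at 37 °C was determined by CellTiter-Glo luminescence and expressed as % activity.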
# TDP1 cell noCPT: qHTS for Inhibitors of human tyrosyl-DNA phosphodiesterase 1 (TDP1): qHTS in cells in absence of CPT. DT40 Tdp1-/- hTDP1 cells, no CPT, ATP luminescence, 48 h. Potency, µM (titrated, usually from 46.2 µM), for the others: top-dose activity change, negative = growth inhibition, usual class: inhibitors. 420,000 tested, 15% active. AID 686978, 2013; further: potency means the concentration at half of the fitted maximal effect; nearly all actives have a fitted effect of over 55% in size
#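 Chicken DT40 Tdp1-/- cells complemented with human TDP1, screened without camptothecin (DMSO vehicle only), 400 cells/well. Compounds pin-transferred, cells incubated at 37 °C for at least 48 hr. Growth read as ATP-dependent luminescence (CellTiter-Glo, 30 min at RT).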
# * marks the source's active call; other numbers are inactive results; ? = inconclusive; nt = no result shown; ! = not confirmed by another sample; [ ] = another dose, or the depositor's remark. Only a selection was taken, and hits are over-represented in it overall. Unless noted, the call rests on the fitted dose curve; in most records, active means well fitted curve in the direction sought with a large enough effect; inconclusive means small, poorly fitted or top-dose-only effect, or another doubt; inactive means no such curve, though single readings can be large; an effect the other way counts as inactive or inconclusive. Unless noted, on the % scale 0 is the no-effect control and ±100 the full control effect.
SMILES,HT1080NT lethal,TDP1 cell CPT,IL-1B inflam inh,12-LOX inh,HT1080 IDH1KD tx,TDP1 cell noCPT
CCN(c1ccc(OC)cc1)S(=O)(=O)N1CCCC(C(=O)NCc2cccc(C)c2)C1 (stereo not drawn),-3%,?,0,24%,-7%,?
Cn1c2ccc(F)cc2c2nnc(SCC(=O)Nc3cccc(O)c3)nc21,-20%,1%,-71*,-11%,?,?
O=C(NCc1ccccc1)C1C(c2ccccc2)=Nc2ccccc2N1C(=O)c1ccncc1 (stereo not drawn),-17%,-9%,-14,-1%,-5%,-14%
CS(=O)(=O)c1ccc2nc(NC(=O)c3cccs3)sc2c1,?,12µM*,62,0%,23µM*,?
CCOC(=O)C1=C(C)N=c2sc(=Cc3cc(Cl)c(OCC(=O)O)c(OC)c3)c(=O)n2C1c1ccccc1Cl (stereo not drawn),?,?,3,?,-9%,21µM*
O=C(Nc1nc2ccc(F)cc2s1)c1nc(S(=O)(=O)Cc2ccccc2F)ncc1Cl,nt,3.3µM*,nt,-20%,nt,2.6µM*
CC1CC(C)CN(S(=O)(=O)c2ccccc2[N+](=O)[O-])C1 (stereo not drawn),10%,13µM*,-13,5%,3%,13µM*
O=C(CC1CCCN(c2cnn(CC3CC3)c(=O)c2)C1)NCCc1c[nH]c2ccccc12 (stereo not drawn),nt,nt,nt,1%,nt,nt
Cc1ccccc1-n1c(=O)/c(=C\c2ccco2)s/c1=C(/C#N)C(=O)Nc1ccccc1,3%,-20%,43,35µM*,3%,-19%
Cc1ccc(S(=O)(=O)N2CC(CO)=CCC2c2ccccc2)cc1 (stereo not drawn),0%,?,-12,4%,0%,?
Cc1ccc(-n2c(SCC(=O)O)nc3sc4c(c3c2=O)CC(C)(C)SC4)cc1,5%,-1%,-13,6%,7%,18%
NC(=O)c1cccc(-c2cc3c(cn2)CN(CCc2ccccc2)CCN3)c1,nt,nt,nt,-33%[176 µM],nt,nt
CCN(CC)S(=O)(=O)c1cccc(NC(=O)C(=O)c2c(-c3ccccc3)cc3ccccn23)c1,0%,?,29,0%,-1%,23µM*
COc1ccc(/C=C2\CCc3ccccc3C2=O)cc1Cn1cccn1,-5%,21µM*,?,-2%,-16%,?
CCCCC1=CC2=CC(=O)C(C)(OC(=O)CC)C(=O)C2=CN1c1cccc(C#N)c1 (stereo not drawn),-4%,?,63,?,-6%,-17%
CC(C)(C)OC(=O)N1CC=C2C(C#N)=C(N)C(C#N)(C#N)C(c3cccs3)C2C1 (stereo not drawn),-28%,?,-21,-18%,-24%,23µM*
CN1C(=O)Cc2cc(S(=O)(=O)CCC(=O)Nc3ccc(Cl)c(C(F)(F)F)c3)ccc21,nt,23µM*,nt,-17%,nt,?
COc1ccc(C(=O)NC(C(=O)N2CCCCC2)C2CCN(C(=O)C3CC3)CC2)cc1 (stereo not drawn),nt,nt,nt,51%,nt,nt
O=C1CCCC2=C1C(c1cccs1)Nc1ccc3ncccc3c12 (stereo not drawn),?,16µM*,17,-8%,?,?
O=C(COc1ccccc1)N(Cc1ccccc1)c1nc(-c2ccccc2)cs1,?,-27%,-4,2%,-21%,?
CCCOc1ccc(CCCN=C(N)N)cc1Cl,?,2.1µM*,-90*,?,21µM*,2.1µM*
CCc1cc(=O)oc2c3c(cc(OCC(=O)Nc4cccnc4)c12)OC(C)(C)CC3,-1%,?,?,6%,-20%,15µM*
Cc1cc(-n2c(C)nc3ccccc3c2=O)ccc1NC(=O)c1ccc([N+](=O)[O-])cc1,nt,?,nt,-14%,nt,?
CCCCn1c(=O)c2c(O)cc(=O)oc2c2ccccc21,1%,-2%,42,?,7%,?
Cc1ccc2c(c1)-n1c(nc3cc(F)ccc3c1=O)C(Cc1ccc(O)cc1)NC2=O (stereo not drawn),nt,nt,nt,-7%,nt,nt
SMILES,HT1080NT lethal,TDP1 cell CPT,IL-1B inflam inh,12-LOX inh,HT1080 IDH1KD tx,TDP1 cell noCPT
O=C(c1ccc(F)cc1)N1CCC2(CC1)CC(c1cccnc1)=NO2,nt,nt,nt,25%[176 µM],nt,nt
Cc1cccc(OCC(=O)Nc2ccc(N3CCN(C(=O)c4ccco4)CC3)cc2)c1C,-24%,?,28,0%,-12%,?
CSc1cccc(NC(=S)N2CCCN(Cc3ccc(F)cc3)C2)c1,-14%,?,-52*,?,?,?
C#CCOc1c(Cl)cc(/C=C2/C(=O)ON=C2C)cc1OC,-1%,?,14,28µM*,14%,?
Cc1ccc(N(CC(=O)N2CCN(c3ccccc3F)CC2)S(=O)(=O)c2c(C)noc2C)cc1,6%,21µM*,-6,-3%,6%,?
CCCN1C(=O)C2(c3ccccc31)c1c(oc3ccccc3c1=O)C(=O)N2CCCOC(C)C (stereo not drawn),nt,?,nt,-20%,nt,?
Cc1ccc(S(=O)(=O)N(C)C)cc1NC(=O)C(C)N(C)Cc1sccc1C (stereo not drawn),0%,18µM*,?,-4%,-14%,21µM*
CC1CCN(C(=O)CCc2nnc3ccc(N4CCC5(CC4)OCCO5)nn23)CC1,1%,-3%,-8,-7%,7%,14%
O=C(c1cccc(S(=O)(=O)N2CCOCC2)c1)N(Cc1ccco1)Cc1cccs1,0%,?,1,-7%,2%,?
O=S(=O)(c1ccccc1)c1nc(-c2ccccc2Cl)oc1NCCCN1CCOCC1,-16%,?,-67*,-14%,-33%,23µM*
COCCN(CCOC)C(=O)[C@@H](Cc1ccccc1)NC(=O)[C@H]1O[C@@H](n2ccc(N)nc2=O)[C@H](O)[C@@H]1O,nt,nt,nt,5%,nt,nt
Cc1ccc(C2CC(=O)C3=C(C2)OC(N)=C(C#N)C3c2ccc(Cl)c(Cl)c2)cc1 (stereo not drawn),nt,nt,nt,40µM*,nt,nt
CCCn1c(Sc2ccccc2)nc2c1c(=O)[nH]c(=O)n2C,nt,nt,nt,23%,nt,nt
COc1cc(/C=N\NC(=O)CNC(=O)C(c2ccccc2)c2ccccc2)ccc1O,-4%,-2%,12,0%,2%,-14%
O=C(Cc1ccccc1)NCC(=O)N1CCN(c2ccc(F)cc2)CC1,2%,-22%,47,1%,0%,?
Cn1c(N)c(C(=O)COC(=O)c2cc(C3CC3)nc3ccccc23)c(=O)n(C)c1=O,1%,13µM*,-4,9%,2%,18µM*
CCOC(=O)COc1ccc(C2NC(C(=O)O)CS2)cc1 (stereo not drawn),-1%,4%,-5,32µM*,0%,-6%

# Source: PubChem
